Drawing on PubChem BioAssay (NCATS), this text covers outcome, Potency and activation for 34 compounds.

Experiment [1] deals with Glucagon-like peptide 1 receptor (Homo sapiens) (UniProt P43220). Kind of experiment: qHTS of GLP-1 Receptor Agonists: LOPAC Validation (AID 624148).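 Also: higher luminescence signal means agonism.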 In short, it runs like this:
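HEK293 cells stably co-expressing GLP-1R and a cAMP-responsive luciferase reporter, plated 12 hours before compound, then incubated 4-6 hr at 37 deg C. Luminescence read 12 min after detection reagent.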
On the technique in general: In qHTS, concentration-response curves come from the screen itself.

Experiment [2] is described as follows: qHTS of Nrf2 Activators: LOPAC Validation (AID 624149). In short, it runs like this:
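ARE reporter activation measured in AREc32 firefly luciferase cells after 24 hr compound exposure; Steady-Glo luminescence.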

Experiment [3] is described as follows: HTS Assay for Allosteric Antagonists of the Human D2 Dopamine Receptor: Hit Validation in HTRF (AID 624455).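 Also: stable D1 dopamine receptor cell line scored for blocking the D1 response.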 Summed up: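 Signal from an HTRF read-out in D1-expressing stable cells gave hit activity as inhibition of the D1 response.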
In general terms: TR-FRET usually uses a lanthanide donor and a delayed reading to cut background.

Experiment [4] is described as follows: qHTS assay for small molecule agonists of the antioxidant response element (ARE) signaling pathway (AID 651741; active = well fitted activation curve with a large enough effect in the signal ratio; the % refers to the signal ratio). In short, it runs like this:
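HepG2 ARE-bla cells plated at 2,000 cells/well and incubated 5 h at 37 C/5% CO2 received 23 nL compound in DMSO. After 16 h at 37 C, LiveBLAzer B/G FRET substrate was applied for 2 h at room temperature and fluorescence read.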

A short description of experiment [5]: qHTS assay for small molecule activators of the p53 signaling pathway (AID 651743; active = well fitted activation curve with a large enough effect in the signal ratio, not every such curve was filed as active; the % refers to the signal ratio; also: series mostly up to about 92 µM). The settings on record: HCT-116 p53RE-bla, beta-lactamase FRET ratio, 16 h; activation: active compounds read high. Summed up:
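HCT-116 p53RE-bla, 4,000 cells/well; 5 h settle; cpd/DMSO 16 h, 37 C; LiveBLAzer B/G 2 h RT; fluorescence intensity.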

Values without a mark were called inactive. Inconclusive results are not listed. Where a call stands in place of a potency, no number is given. Calls of active or inactive are those of the source. Unless noted, calls follow the shape of the dose curve; as a rule, active = well fitted curve in the direction sought with a large enough effect; inconclusive = small, poorly fitted or top-dose-only effect, or another doubt; inactive = no such curve, though single readings can be large; an effect the other way counts as inactive or inconclusive.

Glucagon-like peptide 1 receptor (Homo sapiens), sequence (P43220 whole entry, looked up): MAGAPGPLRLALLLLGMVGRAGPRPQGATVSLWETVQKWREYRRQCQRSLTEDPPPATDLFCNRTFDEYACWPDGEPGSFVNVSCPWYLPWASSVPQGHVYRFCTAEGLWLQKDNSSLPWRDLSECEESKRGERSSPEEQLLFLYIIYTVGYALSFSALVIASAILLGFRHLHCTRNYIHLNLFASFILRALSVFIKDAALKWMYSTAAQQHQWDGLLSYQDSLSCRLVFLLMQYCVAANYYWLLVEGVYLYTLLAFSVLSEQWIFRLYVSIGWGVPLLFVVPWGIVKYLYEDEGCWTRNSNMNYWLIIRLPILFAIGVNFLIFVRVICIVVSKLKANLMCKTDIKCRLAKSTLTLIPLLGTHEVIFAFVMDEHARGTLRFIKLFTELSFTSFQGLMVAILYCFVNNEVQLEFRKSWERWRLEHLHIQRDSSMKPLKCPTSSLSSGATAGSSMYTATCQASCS

Consider `CCCCCCCC/C=C\CCCCCCCC(=O)NCc1ccc(O)c(OC)c1`, for which the result in experiment [1] and in experiment [2] was inactive. For the same compound, in experiment [3], the Potency result is “inactive”.

Consider `c1cc(CN2CCCCC2)cc(OCCCNc2nc3ccccc3s2)c1`, for which the compound was called inactive in experiment [1] and in experiment [2]. In experiment [3], the Potency result was “inactive”.

On to `Cc1cccc(C)c1NC(=O)C(C)N` (stereo not drawn), for which the outcome in experiment [1] and in experiment [2] was inactive. The Potency entry in experiment [3] is “inactive”.

As to `Fc1ccc(C(c2ccc(F)cc2)N2CCN(C/C=C/c3ccccc3)CC2)cc1`, the compound was called inactive in experiment [1] and in experiment [2]. The Potency result in experiment [3] is “inactive”.

For `CC(C)NNC(=O)c1ccncc1`, the compound was called inactive in experiment [1] and in experiment [2]. The Potency result in experiment [3] is “inactive”.

On to `CSc1ccc(C(=O)c2[nH]c(=O)[nH]c2C)cc1`, for which the compound was called inactive in experiment [1] and in experiment [2]. Also, the Potency result in experiment [3] is “inactive”.

Turning to `CN(C)C/C=C(/c1ccc(Br)cc1)c1cccnc1`, the outcome in experiment [1] and in experiment [2] was inactive. Further, the Potency entry in experiment [3] is “inactive”.

Consider `CC(N=C(NC#N)Nc1ccncc1)C(C)(C)C` (stereo not drawn), for which the compound was classed as inactive in experiment [1] and in experiment [2]. In addition, the Potency result in experiment [3] is “inactive”.

Regarding `Cc1nc2ccccn2c(=O)c1CCN1CCC(C(=O)c2ccc(F)cc2)CC1`, the call in experiment [1] and in experiment [2] was inactive. Further, the Potency result in experiment [3] is “inactive”.

For the compound `N[C@@H](COP(=O)(O)O)C(=O)O`, the result in experiment [1] and in experiment [2] was inactive. In addition, in experiment [3], the Potency entry was “inactive”.

Consider `CN(C)CCOC(=O)COc1ccc(Cl)cc1`, for which the result in experiment [1] and in experiment [2] was inactive. In addition, the Potency entry in experiment [3] was “inactive”.

As to `COCC(=O)O[C@]1(CCN(C)CCCc2nc3ccccc3[nH]2)CCc2cc(F)ccc2[C@@H]1C(C)C`, the result in experiment [1] and in experiment [2] was inactive. Also, in experiment [3], the Potency result was “inactive”.

Consider `COCCCC/C(=N\OCCN)c1ccc(C(F)(F)F)cc1`, for which the result in experiment [1] and in experiment [2] was inactive. Moreover, in experiment [3], the Potency result was “inactive”.

In the case of `CCCCCN(CCCCC)C(=O)C(CCC(=O)O)NC(=O)c1ccc(Cl)c(Cl)c1` (stereo not drawn), the compound was called inactive in experiment [1] and in experiment [2]. For the same compound, the Potency result in experiment [3] was “inactive”.

On to `CCc1c(C)[nH]c2c1C(=O)C(CN1CCOCC1)CC2` (stereo not drawn), for which the compound was called inactive in experiment [1] and in experiment [2]. Also, the Potency entry in experiment [3] is “inactive”.

For `COc1ccc(CCN(C)CCCC(C#N)(c2cc(OC)c(OC)c(OC)c2)C(C)C)cc1OC` (stereo not drawn), the compound was classed as inactive in experiment [1] and in experiment [2].

Turning to `CC(=O)OC(C)C[N+](C)(C)C` (stereo not drawn), the call in experiment [1] and in experiment [2] was inactive. Besides, the Potency entry in experiment [3] was “inactive”.

Turning to `CN(C)C(=O)Oc1ccc[n+](C)c1`, the compound was classed as inactive in experiment [1] and in experiment [2]. Besides, the Potency result in experiment [3] is “inactive”.

For `CCCN(CCC)C(=O)C(CCC(=O)O)NC(=O)c1ccccc1` (stereo not drawn), the outcome in experiment [1] and in experiment [2] was inactive. For the same compound, in experiment [3], the Potency result was “inactive”.

As for `COc1ccc([C@@H]2Sc3ccccc3N(CCN(C)C)C(=O)[C@@H]2OC(C)=O)cc1`, the call in experiment [1] and in experiment [2] was inactive. In addition, the Potency result in experiment [3] was “inactive”.

With `NC(N)=N/N=C/c1c(Cl)cccc1Cl`, the call in experiment [1] and in experiment [2] was inactive. For the same compound, the Potency result in experiment [3] is “inactive”.

Consider `CCN(CC)CCCN(c1ccccc1)C1Cc2ccccc2C1`, for which the compound was classed as inactive in experiment [1] and in experiment [2]. In experiment [3], the Potency entry was “inactive”.

As for `O=C(O)CN(CCOCCOCCN(CC(=O)O)CC(=O)O)CC(=O)O`, the compound was classed as inactive in experiment [1] and in experiment [2]. Besides, in experiment [3], the Potency result is “inactive”.

On to `FC(F)(F)c1ccccc1-n1ccnc1`, for which the call in experiment [1] and in experiment [2] was inactive. Besides, in experiment [3], the Potency result was “inactive”.

With `O=C1NCN(c2ccccc2)C12CCN(CCCC(c1ccc(F)cc1)c1ccc(F)cc1)CC2`, the result in experiment [1] and in experiment [2] was inactive.

Consider `CCN(CC)CC(=O)Nc1c(C)cccc1C`, for which the result in experiment [1] and in experiment [2] was inactive. Further, in experiment [3], the Potency entry was “inactive”.

Turning to `CN(C(=O)CCCOc1ccc2[nH]c(=O)ccc2c1)C1CCCCC1`, the compound was classed as inactive in experiment [1] and in experiment [2]. Further, in experiment [3], the Potency entry is “inactive”.

With `NC(Cc1ccc(Cl)cc1)C(=O)O` (stereo not drawn), the result in experiment [1] and in experiment [2] was inactive. Also, the Potency entry in experiment [3] was “inactive”.

As to `C[C@H](CS)C(=O)N1CCC[C@H]1C(=O)O`, in experiment [2], the result was inactive.

As for `Nc1c2c(nc3ccccc13)CCCC2O` (stereo not drawn), the result in experiment [1] and in experiment [2] was inactive. Besides, in experiment [3], the Potency entry is “inactive”.

With `CCCCOCCOCCOCc1cc2c(cc1CCC)OCO2`, in experiment [4], the Potency entry is “inactive”.

As to `CC(=O)Nc1nnc(S(N)(=O)=O)s1`, the result in experiment [1] and in experiment [2] was inactive. Also, the Potency result in experiment [3] and in experiment [4] was “inactive” each time. Further, in experiment [5], the activation is -5.68%.

As to `OCCN1CCN(CCCN2c3ccccc3C=Cc3ccccc32)CC1`, the call in experiment [1] and in experiment [2] was inactive. Further, the Potency entry in experiment [3] was “inactive”.

`COC(=O)C1=C(C)NC(C)=C(C(=O)OC(C)(C)CN(C)CCC(c2ccccc2)c2ccccc2)C1c1cccc([N+](=O)[O-])c1` (stereo not drawn): the result in experiment [1] and in experiment [2] was inactive. The Potency entry in experiment [3] was “inactive”.
